HDAC3 inhib = HDAC3 deacetylase inhibitors, primary screen, biochemical, fluorescence, cell-free homogeneous | Histone deacetylase 3 (Homo sapiens), O15379 | AID 2718, 2010 | 0.15% of 320,000 active | inhibition, % at 8.3 µM | recombinant HDAC3, fluorogenic peptide/trypsin coupled; in the data active = inhibition above about 26%, passing the limit was not always enough; inconclusive = no clear call, values can overlap the other calls
A3A deaminase = APOBEC3A ssDNA deaminase inhibitors, primary screen, selectivity assay for APOBEC3G inhibitor project, biochemical, FAM/TAMRA oligo cleavage fluorescence. recombinant A3A, FAM/TAMRA ssDNA deamination fluorescence. inhibition, % at 20 µM. 0.41% of 330,000 active. AID 493011, 2011;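 active = at least 40% inhibition at 20 µM here, with at most 30% in a related deaminase screen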;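 also: plate controls were A3A with DMSO for no effect and wells lacking A3A enzyme for full effect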
APOBEC3G inh = APOBEC3G DNA deaminase inhibitors, primary screen, biochemical, fluorescence, single-stranded DNA substrate, uHTS; recombinant A3G, ssDNA deamination FAM/TAMRA fluorescence; DNA dC->dU-editing enzyme APOBEC-3G (Homo sapiens), Q9HC16; 0.28% of 330,000 active; inhibition, % at 20 µM;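 active = inhibition of at least 40% at 20 µM, with no more than 30% in the related APOBEC3A deaminase screen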;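 also: plate controls were DMSO wells with A3G for no effect and wells lacking A3G enzyme for full effect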
LANA-H2A inh = blockers of LANA interaction with H2A/H2B – biochemical, FP readout, HTS, primary screen. Protein LANA1 (Human herpesvirus 8 type P (isolate GK18)), Q9QR71. cell-free LANA-H2A/H2B peptide, fluorescence polarization. inhibition, % (concentration not given with the values). 0.6% of 320,000 active; in the data active = inhibition mostly above about 10%, no sharp cut-off; inactive = mostly below about 6.7%
Target sequence (Q9QR71 whole entry, looked up): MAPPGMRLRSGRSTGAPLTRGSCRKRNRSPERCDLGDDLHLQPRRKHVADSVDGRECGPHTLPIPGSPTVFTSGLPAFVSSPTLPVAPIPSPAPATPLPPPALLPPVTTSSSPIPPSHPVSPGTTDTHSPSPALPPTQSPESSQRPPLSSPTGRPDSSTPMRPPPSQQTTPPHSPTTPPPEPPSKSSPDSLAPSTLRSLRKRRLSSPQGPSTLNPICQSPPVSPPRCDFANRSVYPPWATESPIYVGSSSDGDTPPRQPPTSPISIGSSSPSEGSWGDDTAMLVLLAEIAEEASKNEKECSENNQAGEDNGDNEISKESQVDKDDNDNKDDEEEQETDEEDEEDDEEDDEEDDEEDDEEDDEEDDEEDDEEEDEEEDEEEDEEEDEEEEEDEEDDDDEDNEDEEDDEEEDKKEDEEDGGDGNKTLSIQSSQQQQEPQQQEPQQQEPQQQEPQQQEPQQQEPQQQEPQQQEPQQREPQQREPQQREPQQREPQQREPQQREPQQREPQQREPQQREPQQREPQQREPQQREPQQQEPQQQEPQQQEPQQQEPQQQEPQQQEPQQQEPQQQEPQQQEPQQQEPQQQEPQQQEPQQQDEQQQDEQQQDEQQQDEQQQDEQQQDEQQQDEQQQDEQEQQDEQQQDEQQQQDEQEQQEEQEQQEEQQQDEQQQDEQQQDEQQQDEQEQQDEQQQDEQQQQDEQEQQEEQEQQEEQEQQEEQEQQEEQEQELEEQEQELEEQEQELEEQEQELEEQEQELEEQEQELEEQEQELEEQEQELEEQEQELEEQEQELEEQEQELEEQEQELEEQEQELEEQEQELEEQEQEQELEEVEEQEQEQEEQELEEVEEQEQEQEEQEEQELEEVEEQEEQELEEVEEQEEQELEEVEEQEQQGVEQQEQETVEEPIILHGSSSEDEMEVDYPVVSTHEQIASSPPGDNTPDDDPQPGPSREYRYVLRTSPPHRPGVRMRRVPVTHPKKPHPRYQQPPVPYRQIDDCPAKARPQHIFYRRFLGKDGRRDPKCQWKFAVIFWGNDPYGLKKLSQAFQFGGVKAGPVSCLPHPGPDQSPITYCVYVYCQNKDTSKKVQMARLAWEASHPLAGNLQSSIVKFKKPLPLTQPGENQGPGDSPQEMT
An asterisk follows results filed as active; u = inconclusive; x = no result shown; + = active, no number. The list is not random: actives were taken first. Their share in the collection is about 1.4%.

SMILES | HDAC3 inhib | A3A deaminase | APOBEC3G inh | LANA-H2A inh
O=C1N=c2ccccc2=C1c1sc(=O)[nH]c1O | -1 | -1 | -4 | 2
COc1ccc(C(CC(=O)N2CCOCC2)c2c(OC)cc(OC)c3ccc(=O)oc23)cc1 (stereo not given) | -3 | 12 | 16 | 1
O=C(Oc1ccc(N(Cc2cccs2)C2=NS(=O)(=O)c3ccccc32)cc1)c1ccccc1 | 69* | 1 | -4 | -1
CN(C)c1cccc(C(=O)OCC(=O)Nc2nccs2)c1 | -2 | 2 | -3 | -2
O=C(/C=C/c1ccccc1O)c1ccc(Cl)cc1 | 6 | -1 | -8 | 5
Cc1cc(C(=O)OCC(=O)NCc2ccco2)c(C)n1-c1ccc(F)cc1 | -3 | -3 | 6 | 45*
Nc1ccc(N2CCCCC2)c(S(=O)(=O)Nc2ccccc2Cl)c1 | -4 | 6 | 7 | -1
CCN(c1ccccc1)S(=O)(=O)c1cccc(C(=O)NCCN2CCOCC2)c1 | 3 | 4 | 4 | -2
O=C(Cn1c(=O)cnc2ccccc21)Nc1cccc(S(=O)(=O)N2CCOCC2)c1 | -5 | -1 | -5 | 26*
CCOC(=O)CC(=O)CSc1ncnc2c1nnn2-c1ccc(F)cc1 | 61* | 4 | 4 | 0
CCOc1ccc(NC(=O)CSc2ccc3nnc(-c4cccnc4)n3n2)cc1 | -11 | -2 | -5 | 2
COc1ccc(C2CC(O)(c3ccccc3)Oc3cc(OC)c(OC)c(OC)c32)cc1 (stereo not given) | 41* | 0 | -9 | 0
CN(CCC1CCOCC1)C(=O)CC1C(=O)NCCN1Cc1c(F)cccc1Cl (stereo not given) | -3 | 1 | 4 | 40*
O=C(N/N=C/c1c[nH]c2ccccc12)c1cc(Cl)ccc1O | -3 | -6 | -11 | -3
CSc1nc(-c2ccco2)nn1C(=O)c1ccc(C)cc1 | u | -2 | -9 | 2
O=C(O)c1ccc(O)cc1O | -4 | -8 | -12 | 28*
COc1ccc(N2CCN(S(=O)(=O)c3cnc[nH]3)CC2)cc1 | -4 | 3 | 3 | 33*
CC1(C)CC(=O)c2cnc(NC(=O)CSC(=S)N3CCCCC3)nc2C1 | -8 | -3 | -2 | 0
COC(=O)[C@@]1(Cc2ccc(F)cc2)[C@H]2c3cc(C(=O)N(C)C)n(CCc4ccccn4)c3C[C@H]2CN1C(=O)c1ccccc1 | 1 | -1 | -7 | -1
Cc1ccc(NC(=O)CN2C(=O)S/C(=C\c3cccn3-c3cccc(C(=O)O)c3)C2=O)cc1C | 0 | 13 | 0 | 11
CCCCN(C(=O)COC(=O)c1ccccc1)c1c(N)n(CCC)c(=O)[nH]c1=O | -2 | 0 | -4 | -1
COC(=O)C1C(=O)CC(C)(O)C(C(=O)OC)C1/C=C/c1ccccc1 (stereo not given) | -1 | 0 | 1 | 7
CCOC(=O)c1sc(NC(=O)CSC(=S)N2CCN(C)CC2)nc1C | -3 | 0 | -3 | 0
Nc1ccc(-c2c3ccc(=O)cc-3oc3cc(O)ccc23)cc1C(=O)O | 11 | -41 | -89 | 38*
Cc1cccc(NC(=O)COC(=O)CC2CCCC2)c1C | x | 1 | -7 | x
SMILES | HDAC3 inhib | A3A deaminase | APOBEC3G inh | LANA-H2A inh
O=C(Nc1ncccc1O)c1ccc(OCC2CCCO2)cc1 (stereo not given) | 68* | -1 | 0 | 4
CN(Cc1ccccc1)C(=O)c1ccc(NC(=O)Cc2cccc(NC(=O)C3CCCN(C(=O)C4CCCCC4)C3)c2)cc1 (stereo not given) | 3 | 1 | -8 | -1
CCn1c(SCC(=O)N2c3ccccc3Sc3ccccc32)nnc1-c1ccco1 | 1 | 2 | -3 | -6
CN(C)CCCN1c2ccccc2CCc2ccc(Cl)cc21 | 2 | 0 | -4 | 15*
Cc1ccc(C(=O)N/C(=C\c2ccco2)C(=O)N2CCOCC2)cc1C | 2 | -3 | -4 | 1
Cc1csc(NC(=O)C2CC(=O)N(c3ccc4c(c3)OCCO4)C2)n1 (stereo not given) | 2 | -6 | -8 | -1
CC(C)(C)[C@]1(O)CCN2C[C@H]3c4ccccc4CCc4cccc(c43)[C@@H]2C1 | -4 | -1 | -6 | 24*
Cc1c(CN2CCC(CO)(CCOc3ccccc3)CC2)[nH]c2c(Cl)cccc12 | 18 | -1 | -5 | 17*
Cc1cc(CNC(=O)COC(=O)C2CC3CCCC(C2)C3=O)cc(C)c1O (stereo not given) | 3 | -3 | -6 | 0
Cc1ccc(-n2c(=O)c3sccc3n(CC(=O)NC3CCCC3)c2=O)cc1 | 1 | -1 | -6 | -2
Cc1ccccc1OCC(=O)NCCS(=O)(=O)N1CCN(c2ccc(F)cc2)CC1 | -10 | 1 | 15 | 2
Cc1cccc(Nc2ccccc2C(=O)O)c1C | x | 0 | -4 | 2
COc1ccc(NC(=O)c2ccco2)cc1NC(=O)c1ccc(C)cc1 | 6 | 2 | -1 | 3
CC(C)(C)c1nnc(N/N=C/c2cc(Br)ccc2O)n(N)c1=O | 10 | x | x | +
N#C/C(=N/Nc1ccc(OC(F)(F)F)cc1)C(N)=S | 6 | 2 | 14 | -2
O=C(CSc1nnc(CNC(=O)c2ccc(F)cc2)o1)NCC1CCCO1 (stereo not given) | -2 | 2 | -2 | 18*
CC(C)(C)NC(=O)CN1CCCN(C(=O)c2cccc(S(=O)(=O)N3CCc4ccccc43)c2)CC1 | 1 | -2 | -3 | -2
CCCCNc1c2c3c(cccc3n(C)c1=O)C(=O)c1ccccc1-2 | 15 | -113 | -184 | 23*
CCCN(CCC)C(=O)C1CC(=O)OC12CCCCC2 (stereo not given) | 4 | 5 | 1 | 13*
Cc1onc(-c2ccccc2)c1C(=O)Nc1nnc(C(C)(C)C)s1 | 7 | -1 | -7 | 10*
Cc1cccn2c(=O)c3cc(C#N)c(=NC(=O)c4ccncc4)n(CCCOC(C)C)c3nc12 | -219 | -1 | -3 | 8.9*
O=C(Nc1ccccc1C(=O)O)c1cccc(S(=O)(=O)Nc2ccc(Br)cc2)c1 | 3 | -1 | 13 | 19*
COc1cc(C(=O)NCC(c2cccs2)N2CCOCC2)cc(Br)c1OCc1ccccc1 (stereo not given) | u | -3 | -7 | 0
Cc1cnc(NC(=O)c2ccc(-c3nc4ccccc4s3)o2)s1 | 6 | 6 | 0 | 29*
CC1CCC(NC(=O)COC(=O)C2=NN(c3ccccc3)C(=O)CC2)CC1 (stereo not given) | x | 3 | 2 | x
CCC(CC)C(=O)N=C1SC2CS(=O)(=O)CC2N1CCc1ccc(OC)c(OC)c1 (stereo not given) | 7 | -3 | -8 | -1
CCOC(=O)c1cc(OC(=O)c2ccccc2Br)n(-c2ccccc2)n1 | 1 | -3 | -8 | 17*

Screening data (PubChem)
